Test [1] can be described thus: qHTS assay to identify small molecule antagonists of the thyroid receptor (TR) signaling pathway - cell viability counter screen (AID 743064). Note: nearly all actives have a fitted effect of over 50% in size. An outline of the steps: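 GH3.TRE-Luc rat pituitary cells carrying a TRE-luciferase reporter were treated with compound plus 1 nM T3 (final) for 23.5 h at 37 °C. Viability was then read in the same wells by CellTiter-Fluor fluorescence after a further 30 min.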
For orientation: In qHTS, concentration-response curves come from the screen itself.

In test [2] the test system is thyroid hormone receptor (rat, GH3 cells). Nature of the test: qHTS assay to identify small molecule agonists of the thyroid receptor (TR) signaling pathway (AID 743066; calls by dose curve).
The target of test [3] is Estrogen receptor (Homo sapiens) (UniProt P03372). Nature of the test: qHTS assay to identify small molecule antagonists of the estrogen receptor alpha (ER-alpha) signaling pathway (AID 743069; active = well fitted curve in the direction sought with a large enough effect in the signal ratio in the repeat runs, not every such curve was filed as active; the % refers to the signal ratio). The method, boiled down: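 Fluorescence intensity from a beta-lactamase FRET substrate served as the read-out. Cells: HEK293 with stably integrated ER-alpha-UAS-bla reporter. Agonist 17beta-estradiol was co-added with compounds; incubation 18 hr at 37C, substrate 2 hr at room temperature.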

Test [4] in a line: qHTS assay to identify small molecule antagonists of the estrogen receptor alpha (ER-alpha) signaling pathway - cell viability counter screen (AID 743074; calls by dose curve; note: nearly all actives have a fitted effect of over 45% in size).
The target in test [5] is Estrogen receptor (Homo sapiens) (UniProt P03372). Nature of the test: qHTS assay to identify small molecule agonists of the estrogen receptor alpha (ER-alpha) signaling pathway (AID 743075; calls by dose curve).
For test [6] the target is unchanged. Kind of test: qHTS assay to identify small molecule agonists of the estrogen receptor alpha (ER-alpha) signaling pathway using the BG1 cell line (AID 743079). Note: nearly all actives have a fitted effect of over 20% in size.
The nature of test [7]: qHTS assay to identify small molecule antagonists of the estrogen receptor alpha (ER-alpha) signaling pathway using the BG1 cell line - cell viability counter screen (AID 743081).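 Note: compound given together with 17beta-estradiol as the ER stimulus; series mostly up to about 70 µM; nearly all actives have a fitted effect of over 45% in size.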
The target of the next test is Aromatase (Homo sapiens) (UniProt P11511). Nature of the test: qHTS assay to identify aromatase inhibitors (AID 743083). Note: series mostly up to about 70 µM; nearly all actives have a fitted effect of over 55% in size.
Test [8] can be described thus: qHTS assay to identify aromatase inhibitors - cell viability counter screen (AID 743084).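 Note: cells stimulated with testosterone during compound exposure; nearly all actives have a fitted effect of over 55% in size.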
In test [9] the target is Aryl hydrocarbon receptor (Homo sapiens) (UniProt P35869). Kind of test: qHTS assay to identify small molecule that activate the aryl hydrocarbon receptor (AhR) signaling pathway (AID 743085).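 Note: HG2L7.5c1 human HepG2 liver cells with stably integrated DRE-driven firefly reporter; series mostly up to about 70 µM; nearly all actives have a fitted effect of over 15% in size.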 The method, boiled down: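 HepG2 cells (HG2L7.5c1) stably carrying a firefly luciferase reporter driven by 20 dioxin responsive elements were exposed to compound for 24 h at 37C after a 5 h settling period; luminescence rise (ONE-Glo) indicated activation.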

Test [10] is described as follows: qHTS assay to identify small molecule that activate the aryl hydrocarbon receptor (AhR) signaling pathway - cell viability counter screen (AID 743086). Note: series mostly up to about 70 µM; nearly all actives have a fitted effect of over 45% in size. An outline of the steps: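 Cytotoxicity counter screen: CellTiter-Fluor signal (30 min, 37 C) in 4000 HepG2 cells/well carrying the DRE-luciferase reporter, following 24 h compound exposure at 37 C.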
For test [11], the target named is Peroxisome proliferator-activated receptor gamma (Homo sapiens) (UniProt P37231). Nature of the test: qHTS assay to identify small molecule agonists of the peroxisome proliferator-activated receptor gamma (PPARg) signaling pathway (AID 743094; active = well fitted activation curve with a large enough effect in the signal ratio in the repeat runs, not every such curve was filed as active; the % refers to the signal ratio; note: potency is the fitted concentration of half-maximal effect). An outline of the steps: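 Cells from the PPARg UAS-bla HEK293H line are plated and incubated 5 h at 37C. Compounds in DMSO are pinned in and left 17 h at 37C. LiveBLAzer B/G substrate is then added for 1 h at room temperature before fluorescence is measured.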

Test [12] has the same target. Nature of the test: qHTS assay to identify small molecule antagonists of the peroxisome proliferator-activated receptor gamma (PPARg) signaling pathway (AID 743191; calls by dose curve; note: series mostly up to about 63 µM; nearly all actives have a fitted effect of over 30% in size). An outline of the steps: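 Beta-lactamase reporter under UAS control in HEK293H PPARg-bla cells; compound treatment 17 h at 37C. Read-out: fluorescence intensity after 1 h room-temperature incubation with LiveBLAzer B/G FRET substrate.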

The nature of test [13]: qHTS assay for small molecule agonists of the antioxidant response element (ARE) signaling pathway (AID 743202; active = well fitted activation curve with a large enough effect in the signal ratio in the repeat runs, not every such curve was filed as active; the % refers to the signal ratio). An outline of the steps:
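Beta-lactamase reporter activity, read as fluorescence intensity, reflects ARE/Nrf2 pathway induction in HepG2 cells after 16 h compound exposure at 37 C; substrate loading was 2 h at room temperature.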

Test [14] in a line: qHTS assay for small molecule agonists of the antioxidant response element (ARE) signaling pathway - cell viability counter screen (AID 743203; calls by dose curve; note: nearly all actives have a fitted effect of over 55% in size). An outline of the steps: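 Cytotoxicity was tested in parallel with the ARE reporter screen. ARE-bla HepG2 cells were exposed to compounds for 16 hrs, and viability was taken from CellTiter-Glo luminescence.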
Test [15] can be described thus: qHTS assay for small molecule activators of the heat shock response signaling pathway - cell viability counter screen (AID 743209). Note: nearly all actives have a fitted effect of over 50% in size. The method, boiled down: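 Cytotoxicity counter screen run in parallel with the HSE beta-lactamase reporter, using the same wells. HeLa HSE-bla cells received compound for 5 h at 37 C; ATP-based CellTiter-Glo luminescence was measured after 30 min at room temperature.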

Test [16] in a line: qHTS assay for small molecule activators of the heat shock response signaling pathway (AID 743210; active = well fitted activation curve with a large enough effect in the signal ratio in the repeat runs, with a control signal flat, not every such curve was filed as active; the % refers to the signal ratio;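 note: HeLa cells with beta-lactamase reporter driven by heat shock elements; series mostly up to about 63 µM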). An outline of the steps: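 Fluorescence from a cleaved B/G FRET substrate (2.5 h, room temp) reports HSE-driven beta-lactamase in HeLa cells treated 5 h at 37 C with DMSO-dissolved compounds.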
The nature of test [17]: qHTS assay to identify small molecule antagonists of the thyroid receptor (TR) signaling pathway (AID 743065). Note: series mostly up to about 70 µM; nearly all actives have a fitted effect of over 55% in size. The method, boiled down:
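Antagonism measured as loss of luciferase signal in GH3 cells stably carrying a TRE-luciferase reporter, co-treated with compound and T3 (1 nM final) for 23.5 h at 37 C. Viability was read in the same well by CellTiter-Fluor.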

Test [18] is described as follows: qHTS assay to identify small molecule antagonists of the peroxisome proliferator-activated receptor gamma (PPARg) signaling pathway - cell viability counter screen (AID 743194). Note: nearly all actives have a fitted effect of over 55% in size. An outline of the steps: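 Viability was measured as CellTiter-Glo luminescence in GeneBLAzer PPARg UAS-bla HEK293H cells. These cells had been exposed 17 h at 37 C to compounds together with rosiglitazone at 50 nM final, with the beta-lactamase readout taken in the same wells.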

The structures appear in SMILES notation. Results filed as inconclusive are left out. Calls of active or inactive are those of the source. Unless noted, calls come from the whole dose curve; as a rule, active = well fitted curve in the direction sought with a large enough effect in the repeat runs; inconclusive = weak or mixed curves; inactive = no such curve, though single readings can be large; an effect the other way counts as inactive or inconclusive.

Aryl hydrocarbon receptor (Homo sapiens), sequence (P35869 whole entry, looked up): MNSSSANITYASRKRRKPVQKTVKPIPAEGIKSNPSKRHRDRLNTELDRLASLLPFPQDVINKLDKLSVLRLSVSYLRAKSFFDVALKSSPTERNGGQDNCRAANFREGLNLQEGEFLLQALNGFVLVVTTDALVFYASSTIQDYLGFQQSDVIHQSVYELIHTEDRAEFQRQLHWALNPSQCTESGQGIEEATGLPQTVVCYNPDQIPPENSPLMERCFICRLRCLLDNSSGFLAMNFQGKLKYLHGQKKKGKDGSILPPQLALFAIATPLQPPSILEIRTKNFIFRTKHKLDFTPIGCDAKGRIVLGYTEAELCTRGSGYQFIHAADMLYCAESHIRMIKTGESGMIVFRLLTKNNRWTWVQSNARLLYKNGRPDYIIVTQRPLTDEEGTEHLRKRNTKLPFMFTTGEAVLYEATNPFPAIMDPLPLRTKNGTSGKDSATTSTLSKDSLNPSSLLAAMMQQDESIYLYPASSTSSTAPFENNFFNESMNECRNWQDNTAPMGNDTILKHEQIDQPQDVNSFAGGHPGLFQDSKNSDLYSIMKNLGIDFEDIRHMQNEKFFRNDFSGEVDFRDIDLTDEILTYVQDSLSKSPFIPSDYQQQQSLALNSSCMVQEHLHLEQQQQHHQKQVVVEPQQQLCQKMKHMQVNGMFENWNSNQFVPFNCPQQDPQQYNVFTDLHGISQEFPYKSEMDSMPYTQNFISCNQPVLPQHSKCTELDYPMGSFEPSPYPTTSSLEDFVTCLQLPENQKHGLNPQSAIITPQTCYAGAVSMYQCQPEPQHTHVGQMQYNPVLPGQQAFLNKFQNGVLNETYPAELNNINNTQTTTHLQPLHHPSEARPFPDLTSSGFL
Estrogen receptor (Homo sapiens), sequence (P03372 whole entry, looked up): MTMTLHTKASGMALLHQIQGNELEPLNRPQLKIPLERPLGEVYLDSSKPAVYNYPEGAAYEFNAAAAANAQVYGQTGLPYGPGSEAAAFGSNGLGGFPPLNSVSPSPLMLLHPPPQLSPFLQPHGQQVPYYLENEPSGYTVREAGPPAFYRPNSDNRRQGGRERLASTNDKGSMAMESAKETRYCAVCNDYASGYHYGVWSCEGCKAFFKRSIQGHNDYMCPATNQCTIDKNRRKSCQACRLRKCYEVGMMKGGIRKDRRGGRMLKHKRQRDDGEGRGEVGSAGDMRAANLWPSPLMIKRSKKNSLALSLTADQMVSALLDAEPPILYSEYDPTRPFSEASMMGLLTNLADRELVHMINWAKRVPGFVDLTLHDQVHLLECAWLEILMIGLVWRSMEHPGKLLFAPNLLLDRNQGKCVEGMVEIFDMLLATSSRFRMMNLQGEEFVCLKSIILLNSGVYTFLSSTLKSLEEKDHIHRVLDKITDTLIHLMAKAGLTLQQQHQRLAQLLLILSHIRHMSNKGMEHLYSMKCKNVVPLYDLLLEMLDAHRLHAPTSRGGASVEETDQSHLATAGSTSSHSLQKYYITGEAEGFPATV
Aromatase (Homo sapiens), sequence (P11511 whole entry, looked up): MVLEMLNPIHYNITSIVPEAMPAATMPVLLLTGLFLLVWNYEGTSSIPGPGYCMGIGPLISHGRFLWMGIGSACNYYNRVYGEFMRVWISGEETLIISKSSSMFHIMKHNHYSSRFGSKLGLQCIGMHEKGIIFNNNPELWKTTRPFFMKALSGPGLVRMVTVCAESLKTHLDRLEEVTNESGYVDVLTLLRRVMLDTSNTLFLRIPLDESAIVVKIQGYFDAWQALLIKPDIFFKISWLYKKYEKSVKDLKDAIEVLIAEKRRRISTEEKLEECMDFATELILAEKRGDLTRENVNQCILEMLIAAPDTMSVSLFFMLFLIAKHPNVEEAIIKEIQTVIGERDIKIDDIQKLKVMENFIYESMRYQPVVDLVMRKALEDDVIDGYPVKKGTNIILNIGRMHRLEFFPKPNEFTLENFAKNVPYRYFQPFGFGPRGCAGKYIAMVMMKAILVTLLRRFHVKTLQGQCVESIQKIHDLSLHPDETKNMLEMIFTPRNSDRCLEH
Peroxisome proliferator-activated receptor gamma (Homo sapiens), sequence (P37231 whole entry, looked up): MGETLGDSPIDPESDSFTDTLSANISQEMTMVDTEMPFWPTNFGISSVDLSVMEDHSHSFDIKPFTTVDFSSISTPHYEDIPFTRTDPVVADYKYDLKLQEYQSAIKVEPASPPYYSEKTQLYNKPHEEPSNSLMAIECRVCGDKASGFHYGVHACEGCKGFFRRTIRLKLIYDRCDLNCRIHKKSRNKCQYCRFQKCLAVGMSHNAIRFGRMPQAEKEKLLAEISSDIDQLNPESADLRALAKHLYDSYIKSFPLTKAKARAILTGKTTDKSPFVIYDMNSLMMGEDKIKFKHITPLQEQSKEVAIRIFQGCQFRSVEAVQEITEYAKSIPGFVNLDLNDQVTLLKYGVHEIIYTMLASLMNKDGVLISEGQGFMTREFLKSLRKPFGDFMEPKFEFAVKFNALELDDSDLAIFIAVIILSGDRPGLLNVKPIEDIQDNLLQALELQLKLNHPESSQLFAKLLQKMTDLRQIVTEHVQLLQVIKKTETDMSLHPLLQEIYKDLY

With `CC(C)C1OCCN1CCOC(=O)NCCCCCCNC(=O)OCCN1CCOC1C(C)C` (configuration not stated), the Potency entry in test [1], in test [5], in test [6], in test [7], in test [8] and in test [9] was “inactive” in each case. Further, the Potency result in test [10], in test [11], in test [13] and in test [15] was “inactive” in each case. The call (in [2]; in [3]; in [4]; with Aromatase (Homo sapiens); in test [12]; in [14]) was inactive. The molecule was classed as inactive in test [16].

With `CC(=O)OC(C)=O`, the Potency result in [1], in test [17], in test [7], in test [8], in test [10] and in [11] was “inactive” in each case. The Potency entry in test [13] and in [15] was “inactive” throughout. The result (in [2]; in test [4]; with Aromatase (Homo sapiens); in [12]; in test [18]; in test [14]) was inactive.

`O=Cc1ccccc1Cl`: the Potency entry in test [1], in test [17], in test [7], in test [9], in [10] and in [11] was “inactive” each time. Further, the Potency result in [13] and in test [15] was “inactive” throughout. Moreover, the molecule was classed as inactive (in test [2]; in test [4]; with Aromatase (Homo sapiens); in test [12]; in [18]; in [14]). For the same molecule, the outcome in test [16] was inactive.

In the case of `Cc1ccc(C(C)NC(=O)[C@@H](NC(=O)OC(C)C)C(C)C)cc1` (some centres not stated), the Potency entry in test [1], in [17], in test [7], in test [8], in test [9] and in test [10] was “inactive” each time. Further, the Potency entry in test [11], in test [13] and in test [15] was “inactive” each time. Besides, the outcome (in [2]; in test [4]; with Aromatase (Homo sapiens); in test [18]; in test [14]; in test [16]) was inactive.

Turning to `N#Cc1cscn1`, the Potency result in test [1], in test [17], in [7], in test [8], in test [9] and in test [10] was “inactive” in each case. Moreover, the Potency entry in [13] and in test [15] was “inactive” in each case. Besides, the call (in [2]; with Aromatase (Homo sapiens); in test [12]; in [18]; in test [14]; in [16]) was inactive. Moreover, the Potency in [11] was 54.9 µM (active).

For `CC1=NN(c2ccc(S(=O)(=O)O)cc2)C(=O)C1`, the Potency result in test [1], in test [17], in test [7], in [8], in test [9] and in test [10] was “inactive” each time. The Potency entry in [11], in test [13] and in test [15] was “inactive” throughout. Also, the molecule was called inactive (in [2]; in test [4]; in the test with Aromatase (Homo sapiens); in test [18]; in test [14]; in test [16]).

With `CC(C)CCOC(=O)c1ccccc1`, the Potency result in test [1], in test [17], in test [7], in [8], in test [9] and in [10] was “inactive” each time. The Potency result in test [11], in [13] and in test [15] was “inactive” each time. Besides, the outcome (in test [2]; in test [4]; in the test with Aromatase (Homo sapiens); in [18]; in [14]; in test [16]) was inactive.

For `C/C=C(\C)C(=O)OCCc1ccccc1`, the Potency entry in test [1], in [17], in test [7], in test [8], in test [9] and in test [10] was “inactive” in each case. Further, the Potency entry in test [11], in [13] and in [15] was “inactive” each time. Also, the call (in test [2]; in test [4]; in the test with Aromatase (Homo sapiens); in [18]; in test [14]; in [16]) was inactive.

`O=C(O)CONC(=O)c1ccccc1`: the Potency entry in test [1], in test [17], in test [7], in [10], in test [13] and in test [15] was “inactive” in each case. Also, the call in [2], in test [4], in test [18], in [14] and in [16] was inactive.

Source of the values: PubChem BioAssay (Tox21).
